INS-1E GSIS act = primary screen for activators of insulin secretion dependent on glucose, INS-1E cells, GLuc reporter luminescence. INS-1E GLuc reporter insulin secretion, 2-3 h. activation, % at 16.6 µM. hit rate 0.61% among 370,000. AID 743287;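 active means lowest replicate activation of at least 40%, so every replicate reaches that level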;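 further: 0% = median of neutral control wells and 100% = median of IBMX positive control wells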
Ecoli rRNA inh = inhibits bacterial ribosomal RNA function over humanized ribosomes; E. coli WT GFP vs humanized-ribosome RFP mutants, fluorescence, 24 h; stronger effect = lower value; DMSO median 0, no signal -100; GFP signal change (wild-type ribosome), % (no concentration beside the values); hit rate 1.6% among 350,000; AID 720706;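 active means significant combined selectivity score with lowered wild-type GFP, culture density cut under 30%, mutant RFP and density less affected; inactive means any of these conditions unmet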
DENV2 CPE rescue = DENV2-induced cell death inhibition; DENV2-infected cells, cytopathic effect rescue, plate reader; CPE inhibition, % at 9.99 µM; hit rate 1.7% among 350,000; AID 651640; in the data active means CPE inhibition above about 20%, passing the limit was not always enough; inconclusive means no clear call, values can overlap the other calls; tested in BHK-21 cells;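 further: 0% = median of neutral control wells and 100% = median of positive control wells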
ERAP1 HTS inh = inhibitors of human ERAP1 aminopeptidase; AID 652197; hit rate 0.15% among 340,000; recombinant ERAP1, Leu-AMC fluorescence, 60 min; Q9NZ08; inhibition, % at 10.7 µM;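 active means mean replicate inhibition of at least 30%, or all replicates individually reaching that 30% level; inactive means mean below 30% and not every replicate reaching it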;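 further: 0% = neutral control wells and 100% = L-leucinethiol positive control wells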
Target sequence (Q9NZ08 whole entry, looked up): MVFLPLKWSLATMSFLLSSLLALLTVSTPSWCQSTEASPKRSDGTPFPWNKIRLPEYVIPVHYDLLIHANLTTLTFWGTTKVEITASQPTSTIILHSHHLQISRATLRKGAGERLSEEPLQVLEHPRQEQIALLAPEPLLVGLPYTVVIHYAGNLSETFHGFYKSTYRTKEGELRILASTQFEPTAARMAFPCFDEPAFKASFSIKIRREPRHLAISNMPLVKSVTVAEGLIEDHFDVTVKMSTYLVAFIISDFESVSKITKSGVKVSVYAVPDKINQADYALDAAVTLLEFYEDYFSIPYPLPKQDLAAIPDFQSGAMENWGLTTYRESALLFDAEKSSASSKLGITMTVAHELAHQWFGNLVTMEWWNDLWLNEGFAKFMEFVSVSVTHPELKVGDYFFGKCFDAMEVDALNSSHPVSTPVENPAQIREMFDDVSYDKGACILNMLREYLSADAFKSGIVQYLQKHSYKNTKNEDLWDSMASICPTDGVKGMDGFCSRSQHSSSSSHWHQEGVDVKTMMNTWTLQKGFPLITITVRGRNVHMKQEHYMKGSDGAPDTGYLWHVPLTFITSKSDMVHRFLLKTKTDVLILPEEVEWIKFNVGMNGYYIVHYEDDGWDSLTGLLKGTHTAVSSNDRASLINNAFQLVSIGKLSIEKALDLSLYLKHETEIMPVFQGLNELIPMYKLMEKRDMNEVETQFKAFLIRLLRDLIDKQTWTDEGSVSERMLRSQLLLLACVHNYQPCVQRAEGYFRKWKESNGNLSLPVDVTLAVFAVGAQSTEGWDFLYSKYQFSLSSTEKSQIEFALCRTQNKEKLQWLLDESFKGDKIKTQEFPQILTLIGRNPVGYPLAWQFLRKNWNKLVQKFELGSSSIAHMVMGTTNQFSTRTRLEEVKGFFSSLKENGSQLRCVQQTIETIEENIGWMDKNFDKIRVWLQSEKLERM
CaV13 FRET inh = Disruptors of the CACNA1D IQ motif to Ca2+-dependent inactivation inhibitor domain association, primary screening, Förster resonance energy transfer in intact living … | HEK cells, CFP/YFP FRET ICDI-IQ, plate reader, 10 min; percent FRET-ratio fall versus neutral wells | inhibition, % at 12.3 µM | hit rate 0.098% among 340,000 | AID 743397;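 active means mean replicate inhibition of at least 30% and at least 1% of replicates passing that level; inconclusive means only one of the two criteria is met; inactive means neither criterion is met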;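 further: 0% = median of the neutral control wells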
PGC1a acetyl inh = lowers PGC1a acetylation signal in U2OS cells. hit rate 0.17% among 350,000. AlphaScreen anti-acetyl-lysine; with virally co-expressed GCN5 acetyltransferase. AID 651687. inhibition, % at 15.6 µM;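 active means every replicate shows inhibition of at least 40%; inconclusive means mean inhibition at least 40% but some replicate below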;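 further: 0% = neutral control wells and 100% = positive control wells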
Starred values were filed as active, the others as inactive; ? = inconclusive; nt = no result shown; ! = a repeat was not active. Only some compounds are listed: those with a hit (about 3.2% of all), similar ones and a draw of the others.

SMILES	INS-1E GSIS act	Ecoli rRNA inh	DENV2 CPE rescue	ERAP1 HTS inh	CaV13 FRET inh	PGC1a acetyl inh
CS(=O)(=O)N1CC(=O)N2[C@H](CO)[C@H](c3ccc(C#Cc4cccc(F)c4)cc3)[C@@H]2C1	-3.7	7.7	-2.5	-1.7	nt	-9.7
O=S(=O)(O)c1cccc2cccc(Nc3ccccc3)c12	-20.0	5.7	-1.1	42.7*	-13.0	1.5
O=C1C=CC(=O)N1CCCCCCN1C(=O)C=CC1=O	202.1*	nt	nt	nt	-5.5	nt
CCOC(=O)c1ccc(NC(=S)Nc2cccc(C)n2)cc1	48.3*	nt	nt	nt	-5.2	nt
COc1ccc2c3c([nH]c2c1)[C@@H](CO)N(C(=O)c1cnccn1)CC31CCN(S(C)(=O)=O)CC1	30.2	4.9	33.7*	2.5	nt	-0.8
Cc1noc(C)c1S(=O)(=O)Nc1ccc2c(c1)CC(=O)N([C@H](C)CO)C[C@H](C)[C@@H](CN(C)Cc1ccc(C(F)(F)F)cc1)O2	nt	nt	-7.9	1.1	nt	1.9
O=C(N[C@H](C(=O)N1CCC[C@H]1C(=O)NC1CCCC1)c1ccccc1)c1ccccc1	20.3	5.5	-2.5	2.1	-2.6	nt
COc1ccc2c3c([nH]c2c1)[C@@H](CO)N(Cc1ccccc1)CC31CN(C)C1	-7.9	0.9	-6.1	71.0*	nt	0.9
Cn1cnc(C(=O)N2CCN(C(=O)OC(C)(C)C)CC2)c1C(=O)N1CCN(C(=O)OC(C)(C)C)CC1	18.9	-0.9	-2.0	105.8*	-4.3	-7.3
O=C(c1ccccc1F)N1CC[C@@H]2[C@H]1c1cc(C#Cc3ccccc3)ccc1N[C@@H]2CO	-28.9	-5.5	nt	nt	nt	0.2
C[C@@H]1CN([C@H](C)CO)C(=O)c2cc(NC(=O)c3ccncc3)ccc2O[C@@H](C)CCCCO[C@@H]1CN(C)S(=O)(=O)c1cccs1	-18.6	-3.2	-4.7	0.5	nt	12.9
CC(C)c1ccc(-c2csc3ncnc(N4CCN(C)CC4)c23)cc1	-0.8	-27.7*	13.7	1.0	-5.8	0.6
COc1ccc2c3c([nH]c2c1)[C@@H](CO)N(C(=O)c1cccc(F)c1)CC31CCN(C(C)=O)CC1	5.1	-0.3	nt	nt	nt	nt
Cc1ccc(C(=O)C(C)OC(=O)Cc2c[nH]c3ccccc23)cc1 (stereo not drawn)	-30.6	-15.2	26.5*	1.2	-1.9	nt
COc1ccc(S(=O)(=O)Nc2cccc3c2O[C@H](CN(C)C(=O)Nc2ccc(F)cc2)[C@H](C)CN([C@@H](C)CO)C3=O)cc1	-26.9	-0.8	-2.2	1.6	nt	-18.0
Cc1c(O)ccc2cc(S(=O)(=O)c3ccccc3)c(=O)oc12	-2.0	-14.2	-6.9	132.0*	34.2*	nt
CN1C(=O)c2cc(NC(=O)c3ccc(F)cc3)ccc2OC[C@@H]2O[C@@H](CC(=O)N3CCOCC3)CC[C@@H]21	-1.5	0.8	-2.1	-0.2	nt	-4.0
CCCN1C[C@@H](C)[C@H](OC)CN(C)C(=O)c2ccc(NC(=O)c3cccc(OC)c3)cc2OC[C@H]1C	-21.7	-1.2	17.0	2.4	nt	-13.1
Clc1ccc(-c2cc(CN3CCOCC3)no2)cc1	147.1*	-16.9	-6.4	5.2	-4.5	nt
Nc1c(C(=O)Nc2ccc3c(c2)OCCO3)nnn1Cc1cccc(F)c1	1.4	3.3	3.7	-0.7	-5.9	nt
Cn1cnc(S(=O)(=O)N[C@@H]2CC[C@@H](CC(=O)NCC3CC3)O[C@@H]2CO)c1	14.0	1.3	3.6	-0.5	nt	-1.2
CCN(C(=O)CN1CCN(c2ccccc2O)CC1)c1c(N)n(Cc2ccccc2)c(=O)[nH]c1=O	nt	nt	nt	nt	-12.2	50.3*
CCCC#Cc1ccc2c(c1)O[C@@H](CN(C)C(C)=O)[C@H](C)CN([C@@H](C)CO)S2(=O)=O	-3.0	-3.2	-2.8	0.4	nt	-2.1
Cc1[nH]c2ccc(-c3n[nH]c(=S)n3C)cc2c1C	2.7	-15.8*	9.9	1.3	-8.8	-28.1
CN(Cc1c(C(=O)N/N=C/c2cccc(O)c2)nnn1-c1nonc1N)C1CCCCC1	-7.6	13.6	-6.3	2.9	-2.5	3.1
SMILES	INS-1E GSIS act	Ecoli rRNA inh	DENV2 CPE rescue	ERAP1 HTS inh	CaV13 FRET inh	PGC1a acetyl inh
Cc1ccc(S(=O)(=O)Nc2ccc3c(c2)C(=O)N([C@@H](C)CO)C[C@H](C)[C@H](CN(C)C(=O)NC(C)C)O3)cc1	10.6	3.2	31.9*	0.9	nt	-15.5
Cc1ccc(O)c(C2=NCCNC(C(F)(F)C(F)F)=C2)c1	nt	nt	nt	nt	-3.8	nt
O=S(=O)(c1cnc(Cl)c(Cl)c1)N1CCc2ccccc21	-13.2	-33.1*	56.6*	4.8	-1.5	-3.3
O=C(N[C@@H]1CC[C@H](CCNS(=O)(=O)Cc2ccccc2)O[C@H]1CO)c1ccc2c(c1)OCO2	6.2	-0.6	9.9	0.1	nt	-19.8
CCC(=O)Nc1ccc2c(c1)OC[C@@H](C)N(C(=O)Cc1cccnc1)C[C@@H](C)[C@H](OC)CN(C)C2=O	13.8	4.4	27.1*	0.4	nt	3.9
CC1CCc2sc3ncn4nc(C(=O)NCc5ccco5)nc4c3c2C1 (stereo not drawn)	nt	nt	nt	nt	-3.6	6.9
O=C1NC(=S)SC1=Cc1cccs1	-17.1	0.1	1.3	0.5	-5.4	4.5
O=C(N/N=C/C(Cl)=C/c1ccccc1)c1ccccn1	-1.3	-15.2*	15.3	6.7	-4.1	nt
O=[N+]([O-])c1ccccc1Sc1nccn1Cc1ccccc1	53.6*	nt	nt	nt	-4.6	nt
CCO[C@H]1OC(C(=O)NCc2nc3ccccc3[nH]2)=C[C@@H](C)[C@@H]1CCCO	-8.4	6.5	2.3	1.5	-5.0	6.5
C[C@H]1CN(C)C(=O)Cc2ccccc2O[C@H]1CN(C)C(=O)OC(C)(C)C	-4.4	-3.2	nt	nt	nt	nt
COc1cc2c(cc1OC)-c1cc(Nc3ccccc3)nc(=O)n1CC2	nt	-4.0	3.3	2.1	-17.7	1.3
Cc1noc(C)c1S(=O)(=O)Nc1ccc2c(c1)C(=O)N([C@@H](C)CO)C[C@@H](C)[C@@H](CN(C)C)OCCCC[C@@H](C)O2	7.9	-0.9	?	-3.0	nt	1.0
Cc1ccc(S(=O)(=O)N(C)C[C@@H]2OCCCC[C@H](C)Oc3ccc(NC(=O)Nc4ccc(C(F)(F)F)cc4)cc3C(=O)N([C@@H](C)CO)C[C@@H]2C)cc1	19.9	4.3	-11.1	2.7	nt	1.9
COc1ccc(S(=O)(=O)Nc2ccc3c(c2)CC(=O)N([C@H](C)CO)C[C@H](C)[C@H](CN(C)Cc2ccc(Cl)c(Cl)c2)O3)cc1	-1.8	-1.6	?	-1.3	nt	-14.9
c1cc(-c2ccc(C3[C@H]4CNC[C@@H]3N4CC3CCCCC3)cc2)ccn1 (stereo partly drawn)	15.3	0.5	45.9*!	-6.0	nt	-2.9
CCOC(=O)CSc1nnc(-c2ccc(OC)cc2)n1CC	nt	nt	nt	nt	-3.8	-100.1
NC(=O)NOCc1ccccc1	10.2	24.5	0.4	0.6	-3.4	nt
